High-throughput results from PubChem BioAssay.
Compounds with a hit are over-represented: about 19% of the library has one in this group of screens.
SW480 rerep – DNA re-replication induction in SW480 cells; Potency, µM (top dose mostly 46.1 µM), actives largely listed as activators; SW480 DNA re-replication, Hoechst DNA content imaging, 48 h; hit rate 1.8% among 340,000; note: nearly all actives have a fitted effect of over 55% in size
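Cells (250 per well) received 23 nL compound or DMSO by pin tool and were kept 48 hr at 37 C, 5% CO2. Nuclei were then stained with Hoechst for 40 min and scanned for DNA content.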
MCF10A rereplic – DNA re-replication induction in MCF 10a cells; AID 624296; MCF 10A DNA re-replication, Hoechst nuclear intensity, 48 h; hit rate 2.9% among 350,000; Potency, µM (titrated, usually from 46.1 µM), usual class: activators; note: nearly all actives have a fitted effect of over 50% in size
DT40 TDP1 no CPT – qHTS for Inhibitors of human tyrosyl-DNA phosphodiesterase 1 (TDP1): qHTS in cells in absence of CPT. DT40 Tdp1-/- hTDP1 cells, no CPT, ATP luminescence, 48 h. Potency, µM (doses to about 46.2 µM), actives largely listed as inhibitors. hit rate 15% among 420,000; note: nearly all actives have a fitted effect of over 55% in size
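Readout: luminescence from CellTiter-Glo after 30 min in the dark at RT. Cells: DT40 Tdp1-/- with stable hTDP1, 400/well. Exposure: compounds alone, ≥48 hr, 37 °C.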
Chronic BCR inh – blocks chronic active B-cell receptor signaling | ABC-DLBCL IkBa-CBG/CBR reporter, luminescence ratio, 4 h | hit rate 0.05% among 340,000 | Potency, µM (top dose mostly 46.1 µM), usual class: inhibitors; active = well fitted inhibition curve with a large enough effect in the signal ratio, with a control signal flat, not every such curve was filed as active; inconclusive = small, poorly fitted or top-dose-only effect, or effect the other way, or a change in a side signal; the % refers to the signal ratio
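Concentration-response series (up to 46 uM) were applied to TMD8 dual-reporter cells for 4 h at 37C with doxycycline. Green/red ratio, after filter-overlap correction, defined %Activity; red signal alone was normalised to basal cells and zero luminescence.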
IL-1B inflam inh – inhibitors of inflammasome signaling (IL-1 beta secretion) | hit rate 4.7% among 360,000 | AID 743279 | THP-1 LPS/ATP IL-1B secretion, AlphaLISA, 16 h; stronger effect = lower value | activity change, % at 57.5 µM; in the data active = activity change below about -50%; inconclusive = mostly about -30% to -49%
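Secreted IL-1B measured by AlphaLISA bead assay after 16 h compound exposure of THP-1 cells; compounds (final up to 57.5 uM) added 1 h before LPS (250 ng/mL) and ATP (1.25 mM) stimulation; lower signal means less secretion.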
TDP1 cell CPT – growth inhibition of DT40 Tdp1-/-;hTDP1 cells with camptothecin (screen for TDP1 inhibitors) | chicken DT40 Tdp1-/-;hTDP1 cells + 20 nM CPT, ATP luminescence, 48 h | Potency, µM (series often up to 46.2 µM), most hits filed as inhibitors | hit rate 12% among 420,000; note: nearly all actives have a fitted effect of over 55% in size
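Cell growth measured by CellTiter-Glo luminescence after a minimum 48 h, 37 C compound exposure with 20 nM CPT in Tdp1-knockout DT40 cells stably expressing hTDP1, seeded 400/well; qHTS titration format.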
Hits are given with their value; ! = repeats disagree. Unless noted, calls come from the whole dose curve; as a rule, active = well fitted curve in the direction sought with a large enough effect; inconclusive = small, poorly fitted or top-dose-only effect, or another doubt; inactive = no such curve, though single readings can be large; an effect the other way counts as inactive or inconclusive.

How did Cc1ccc(C(=O)NC(O)C(Cl)(Cl)Cl)cc1 (configuration not stated) do in these assays?
SW480 rerep: inactive; MCF10A rereplic: inactive; DT40 TDP1 no CPT: inactive; Chronic BCR inh: inactive; IL-1B inflam inh: inactive; TDP1 cell CPT: inactive

What do the screens show for `CNC(=O)COC(=O)c1ccc(-c2nc3ccccc3s2)s1`?
SW480 rerep: inactive; MCF10A rereplic: inactive; DT40 TDP1 no CPT: inconclusive; Chronic BCR inh: inactive; IL-1B inflam inh: inactive; TDP1 cell CPT: inactive

Results for O=P(O)(O)c1ccccc1OCCOCCOCCOCCOc1ccccc1P(=O)(O)O ?
SW480 rerep: inactive; MCF10A rereplic: inactive; DT40 TDP1 no CPT: inactive; Chronic BCR inh: inconclusive; IL-1B inflam inh: inactive; TDP1 cell CPT: inactive

What do the screens show for `COC(=NC1CCCC1)C(O)c1c[nH]c2ccccc12` (configuration not stated)?
SW480 rerep: inactive; MCF10A rereplic: inactive; DT40 TDP1 no CPT: inactive; Chronic BCR inh: inactive; IL-1B inflam inh: inactive; TDP1 cell CPT: inconclusive

What do the screens show for `Oc1ccc2c3c1O[C@H]1[C@@H](O)CC[C@@]4(O)C(C2)N(CC2CCC2)CCC314` (some centres not stated)?
SW480 rerep: inactive; MCF10A rereplic: inactive; DT40 TDP1 no CPT: inactive; TDP1 cell CPT: inactive

How did O=C(Nc1ccc2nc(-c3cccs3)c(-c3cccs3)nc2c1)N1CCCCC1 do in these assays?
DT40 TDP1 no CPT: 11µM; TDP1 cell CPT: 8.9µM

How did COc1ccc(S(=O)(=O)Nc2cc([N+](=O)[O-])ccc2OC)cc1 do in these assays?
SW480 rerep: inconclusive; MCF10A rereplic: inconclusive; DT40 TDP1 no CPT: 21µM; Chronic BCR inh: inactive; IL-1B inflam inh: inactive; TDP1 cell CPT: inconclusive

How did Cc1ccc(S(=O)(=O)N(CC(=O)N/N=C\c2cccs2)c2cccc3cccnc23)cc1 do in these assays?
SW480 rerep: inactive; MCF10A rereplic: inactive; DT40 TDP1 no CPT: inconclusive; Chronic BCR inh: inactive; IL-1B inflam inh: inactive; TDP1 cell CPT: inactive

What do the screens show for `COCCCn1c(=O)/c(=C/c2ccccc2OC(F)F)s/c1=C(\C#N)C(=O)NCCOC`?
SW480 rerep: inactive; MCF10A rereplic: inactive; DT40 TDP1 no CPT: inactive; IL-1B inflam inh: inactive; TDP1 cell CPT: inactive

How did CCCCCNC(=O)C(c1ccncc1)n1c(=O)c(-c2cc3ccccc3[nH]2)nc2ccccc21 (configuration not stated) do in these assays?
DT40 TDP1 no CPT: inconclusive; IL-1B inflam inh: inconclusive; TDP1 cell CPT: 16µM

What do the screens show for `O=C(c1ccccc1)c1ccc2nc(N3CCN(c4ccc(F)cc4)CC3)c3nncn3c2c1`?
DT40 TDP1 no CPT: 8.2µM; TDP1 cell CPT: 7.31µM

What do the screens show for `CCN(CC)C(=O)N[C@@H]1C=C2c3cccc4[nH]cc(c34)C[C@@H]2N(C)C1`?
DT40 TDP1 no CPT: 9.4µM; TDP1 cell CPT: 21µM

Results for CCCCn1c(=O)c(C(=O)Nc2ncccc2C)c(O)c2ccccc21 ?
SW480 rerep: inactive; MCF10A rereplic: inactive; DT40 TDP1 no CPT: inconclusive; Chronic BCR inh: inactive; IL-1B inflam inh: inactive; TDP1 cell CPT: inconclusive

What do the screens show for `CCN1C[C@@]2(C)CC[C@@H](OC)[C@@]34C2C(O)[C@@]2(OCO[C@]25CC(OC)C2C[C@@]3(O)C5C2O)C14` (some centres not stated)?
DT40 TDP1 no CPT: inactive; TDP1 cell CPT: inactive

How did COc1ccc(CC2C(=O)NC(C)C(=O)N(C)C3C(=O)N(C)C(Cc4ccc(O)c(c4)Oc4ccc(cc4)C3O)C(=O)NC(C)C(=O)NC(C)C(=O)N2C)cc1 (configuration not stated) do in these assays?
SW480 rerep: inconclusive; MCF10A rereplic: 0.26µM; DT40 TDP1 no CPT: 0.021µM; IL-1B inflam inh: -101; TDP1 cell CPT: 0.016µM

How did CCCC[C@@H](C)C[C@@H](C)C(=O)N(C)[C@@H](CC(C)C)C(=O)N[C@H](C(=O)N(C)[C@H](C(=O)N1C[C@@H](O)C[C@H]1C(=O)N1C(=O)C=C[C@@H]1C)C(C)C)C(C)OC(C)=O (some centres not stated) do in these assays?
SW480 rerep: inactive; MCF10A rereplic: inconclusive; DT40 TDP1 no CPT: 0.0065µM; Chronic BCR inh: inconclusive; IL-1B inflam inh: -113; TDP1 cell CPT: 0.037µM

What do the screens show for `COC(=O)C1=C(c2ccc(-c3ccccc3)c(F)c2)C[C@@H]2CC[C@H]1N2C(=O)NCCOc1ccccc1`?
SW480 rerep: inconclusive; MCF10A rereplic: inactive; DT40 TDP1 no CPT: 21µM; Chronic BCR inh: inconclusive; IL-1B inflam inh: inactive; TDP1 cell CPT: 21µM

Results for COC(=O)C1=C(c2ccc(Cl)c(C(F)(F)F)c2)C[C@@H]2CC[C@H]1N2C(=O)NCc1ccco1 ?
SW480 rerep: inactive; MCF10A rereplic: inactive; DT40 TDP1 no CPT: 21µM; Chronic BCR inh: inconclusive; IL-1B inflam inh: -65; TDP1 cell CPT: inconclusive

How did O=C1NCN(c2ccccc2)C12CCN(C(c1cccc3ccccc13)c1nnnn1C1CCCCC1)CC2 (configuration not stated) do in these assays?
DT40 TDP1 no CPT: inconclusive; IL-1B inflam inh: inactive; TDP1 cell CPT: 23.1µM

What do the screens show for `COc1ccc(C2=CC(c3ccc4c(c3)OCO4)c3c(c4ccccc4oc3=O)O2)cc1OC` (configuration not stated)?
SW480 rerep: 6.5µM; MCF10A rereplic: 2.6µM; DT40 TDP1 no CPT: 21µM; IL-1B inflam inh: inactive; TDP1 cell CPT: 15µM

How did O=C1NCN(c2ccccc2)C12CCN(C(c1cc3ccccc3o1)c1nnnn1C1CCCC1)CC2 (configuration not stated) do in these assays?
DT40 TDP1 no CPT: inconclusive; IL-1B inflam inh: -65.2; TDP1 cell CPT: inconclusive

What do the screens show for `CN1C(=O)C(=Cc2ccc(Sc3ccccc3)o2)C(=O)N(C)C1=O`?
SW480 rerep: inactive; MCF10A rereplic: inactive; DT40 TDP1 no CPT: inconclusive; Chronic BCR inh: inactive; IL-1B inflam inh: inactive; TDP1 cell CPT: inconclusive

Results for COC(=O)C1=C(c2cc3ccccc3s2)C[C@@H]2CC[C@H]1N2C(=O)NCCCOC(C)C ?
SW480 rerep: inactive; MCF10A rereplic: inactive; DT40 TDP1 no CPT: 18µM; IL-1B inflam inh: inactive; TDP1 cell CPT: 18µM

Results for COc1cc([C@@H]2c3cc4c(cc3[C@H](OC(C)=O)[C@H]3COC(=O)[C@@H]23)OCO4)cc(OC)c1OC ?
DT40 TDP1 no CPT: 1.1µM; TDP1 cell CPT: 1.1µM

How did Oc1ccccc1Cl do in these assays?
SW480 rerep: inactive; MCF10A rereplic: inconclusive; DT40 TDP1 no CPT: inactive; Chronic BCR inh: inactive; IL-1B inflam inh: inactive; TDP1 cell CPT: inactive

What do the screens show for `CN(C)P(=O)(N(C)C)N1CC1`?
SW480 rerep: inactive; MCF10A rereplic: inactive; DT40 TDP1 no CPT: inactive; IL-1B inflam inh: inactive; TDP1 cell CPT: inactive
